Measured values from PubChem BioAssay.
Active and inactive are the calls of the source.

Key:
[1] = anti-His antibody binders, primary screen, artefact control for SMM control protein annotation, biochemical, small-molecule microarray, 635 nm fluorescence (AID 1128); conditions: anti-His Alexa647 antibody binding, higher = more signal;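 further: score merges feature fluorescence with signal-to-noise for each printed compound spot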
[2] = test system: Human papillomavirus type 1a E7 protein (residues 1-88); experiment: HPV1a E7 small-molecule binders, primary screen, biochemical, small-molecule microarray, residues 1-88, 635 nm (AID 1129); conditions: small-molecule microarray binding, fluorescence 635 nm; higher = more signal
[3] = target: Focal adhesion kinase 1 (Homo sapiens) (UniProt Q05397); experiment: small-molecule microarray binders of FAK, primary screen, biochemical, 635/667 nm fluorescence, BSA, DTT (AID 1130); conditions: PTK2 binding, 635 nm fluorescence, higher = more signal;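 further: composite of spot emission at 667 nm and signal to noise over triplicate slides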
[4] = test system: Fibrinogen (Alexa647-labelled); experiment: fibrinogen binders on compound microarrays, profiling panel, artefact control for SMM control-protein annotation, biochemical, small-molecule microarray, 635/667 nm fluorescence (AID 1131); conditions: fibrinogen-A647 binding fluorescence, higher = more signal;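 further: z-score merges 667 nm fluorescence with per-spot signal-to-noise over triplicate slides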
[5] = target: Follistatin (Homo sapiens) (UniProt P19883); experiment: follistatin binders on small-molecule microarrays, primary screen, biochemical, small-molecule microarray, 635/667 nm fluorescence (AID 1132); conditions: FST binding, 635 nm fluorescence, higher = more signal
[6] = target: Fibroblast growth factor 2 (Homo sapiens) (UniProt P09038); experiment: FGF2 binders on small-molecule microarrays, primary screen, biochemical, small-molecule microarray, 635/667 nm fluorescence (AID 1133); conditions: small-molecule microarray binding, FGF2, fluorescence 635/667; higher = more signal
[7] = mitochondrial membrane potential change in A549 cells, profiling panel, cell-based, JC-1 fluorescence, basal, 24 h, 100 nL (AID 1138); conditions: higher = more signal;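 further: A549 lung adenocarcinoma cells under basal conditions with no added stimulus; test concentration not given here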
Lefty1 = Lefty1 binders on small-molecule microarrays, primary screen, biochemical, small-molecule microarray, 635/667 nm fluorescence (AID 1139); conditions: small-molecule microarray binding, fluorescence 635/667; higher = more signal
[8] = test system: wheat germ agglutinin (Triticum aestivum), Alexa647-labelled; experiment: wheat germ agglutinin binders on compound microarrays, profiling panel, artefact control for SMM control-protein annotation, biochemical, small-molecule microarray, 635/667 nm fluorescence (AID 1140); conditions: WGA-A647 binding, 635 nm fluorescence, higher = more signal;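 further: score merges 667 nm feature emission with signal to noise over triplicate slides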
[9] = target: Luciferin 4-monooxygenase (Photinus pyralis) (UniProt P08659); experiment: firefly luciferase enzyme inhibitors, primary screen, biochemical, luminescence, purified enzyme, 2006 set (AID 1141); conditions: SteadyGlo luminescence, 30 min, higher = more signal, called active from +8 up or from −8 down;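 further: cell-free assay with purified firefly luciferase at 100 ng per well in PBS; test concentration not given here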
Luciferin 4-monooxygenase (Photinus pyralis), sequence (P08659 whole entry, looked up): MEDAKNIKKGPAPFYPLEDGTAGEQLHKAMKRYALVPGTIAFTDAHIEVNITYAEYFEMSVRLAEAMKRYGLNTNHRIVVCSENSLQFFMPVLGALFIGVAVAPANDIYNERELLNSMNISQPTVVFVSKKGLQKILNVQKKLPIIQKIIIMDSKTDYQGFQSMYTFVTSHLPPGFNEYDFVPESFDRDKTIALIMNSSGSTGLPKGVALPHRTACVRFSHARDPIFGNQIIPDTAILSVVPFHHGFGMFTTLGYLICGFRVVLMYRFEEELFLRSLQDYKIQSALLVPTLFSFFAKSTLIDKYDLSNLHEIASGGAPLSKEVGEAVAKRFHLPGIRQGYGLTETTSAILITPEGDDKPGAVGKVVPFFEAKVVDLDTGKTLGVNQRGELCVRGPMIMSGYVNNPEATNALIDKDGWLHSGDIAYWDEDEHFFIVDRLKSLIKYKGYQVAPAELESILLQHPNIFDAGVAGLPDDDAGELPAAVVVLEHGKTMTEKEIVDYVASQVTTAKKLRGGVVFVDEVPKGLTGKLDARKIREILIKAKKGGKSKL

Follistatin (Homo sapiens), sequence (P19883 whole entry, looked up): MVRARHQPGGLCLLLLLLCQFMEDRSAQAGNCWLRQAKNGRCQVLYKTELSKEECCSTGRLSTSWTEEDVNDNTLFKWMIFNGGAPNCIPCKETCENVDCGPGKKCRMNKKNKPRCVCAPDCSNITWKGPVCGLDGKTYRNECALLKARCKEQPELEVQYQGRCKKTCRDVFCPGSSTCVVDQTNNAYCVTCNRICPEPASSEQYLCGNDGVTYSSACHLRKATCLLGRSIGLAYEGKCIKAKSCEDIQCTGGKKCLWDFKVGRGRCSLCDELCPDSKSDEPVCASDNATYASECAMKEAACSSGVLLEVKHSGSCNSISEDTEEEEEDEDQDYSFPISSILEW
Fibroblast growth factor 2 (Homo sapiens), sequence (P09038 whole entry, looked up): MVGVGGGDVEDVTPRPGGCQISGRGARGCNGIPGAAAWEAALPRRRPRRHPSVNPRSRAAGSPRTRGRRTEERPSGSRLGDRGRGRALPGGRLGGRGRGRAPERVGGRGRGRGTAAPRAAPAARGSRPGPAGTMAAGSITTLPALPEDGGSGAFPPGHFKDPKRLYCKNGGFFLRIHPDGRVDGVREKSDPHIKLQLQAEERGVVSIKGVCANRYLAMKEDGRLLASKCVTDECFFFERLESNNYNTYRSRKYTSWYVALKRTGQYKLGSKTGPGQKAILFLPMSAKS
Focal adhesion kinase 1 (Homo sapiens), sequence (Q05397 whole entry, looked up): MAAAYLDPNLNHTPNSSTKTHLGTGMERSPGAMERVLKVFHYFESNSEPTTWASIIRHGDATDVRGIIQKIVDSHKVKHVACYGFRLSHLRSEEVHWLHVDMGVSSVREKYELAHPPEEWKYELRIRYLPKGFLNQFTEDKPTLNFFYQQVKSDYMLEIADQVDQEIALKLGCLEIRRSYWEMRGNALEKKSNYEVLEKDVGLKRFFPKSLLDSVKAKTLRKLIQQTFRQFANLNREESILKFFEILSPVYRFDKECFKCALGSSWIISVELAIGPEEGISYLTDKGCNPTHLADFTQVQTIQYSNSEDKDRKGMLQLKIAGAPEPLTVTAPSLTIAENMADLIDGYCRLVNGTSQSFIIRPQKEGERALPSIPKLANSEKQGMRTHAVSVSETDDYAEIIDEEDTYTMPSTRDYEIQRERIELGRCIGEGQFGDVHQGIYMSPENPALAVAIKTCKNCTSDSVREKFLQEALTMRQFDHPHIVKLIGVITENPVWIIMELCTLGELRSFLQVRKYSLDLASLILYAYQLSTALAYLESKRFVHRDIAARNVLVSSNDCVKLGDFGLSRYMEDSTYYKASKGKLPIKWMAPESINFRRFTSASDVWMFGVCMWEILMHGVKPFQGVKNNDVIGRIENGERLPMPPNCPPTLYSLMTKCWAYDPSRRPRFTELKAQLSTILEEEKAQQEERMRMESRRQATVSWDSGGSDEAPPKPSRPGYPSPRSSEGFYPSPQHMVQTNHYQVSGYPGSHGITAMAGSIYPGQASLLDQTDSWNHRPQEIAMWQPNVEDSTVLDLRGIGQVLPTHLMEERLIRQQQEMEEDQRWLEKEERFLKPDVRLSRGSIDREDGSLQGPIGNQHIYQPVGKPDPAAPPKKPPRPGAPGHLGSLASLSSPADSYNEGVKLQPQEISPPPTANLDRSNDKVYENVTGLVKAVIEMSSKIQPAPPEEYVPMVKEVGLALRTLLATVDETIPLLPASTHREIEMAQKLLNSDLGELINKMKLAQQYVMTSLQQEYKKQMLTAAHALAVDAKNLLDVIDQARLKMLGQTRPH

Row | SMILES | composite z-score [1] | composite z-score [2] | composite z-score [3] | composite z-score [4] | composite z-score [5] | composite z-score [6] | z-score [7] | composite z-score (Lefty1) | composite z-score [8] | z-score [9]
1 | COc1ccc([Si](C)(C)[C@@H]2[C@@H](CCn3cc([C@H](O)c4ccccc4)nn3)O[C@]3(C(=O)N(c4ccccc4)c4ccccc43)[C@H]2C)cc1 | -0.684 | 0.386 | 0.474 | -0.308 | 0.586 | 0.184 | 0.00801 | 0.424 | -0.348 | 0.389 (inactive)
2 | COc1ccc([Si](C)(C)[C@H]2[C@H](CC(=O)N3Cc4ccccc4C[C@H]3CO)O[C@@]3(C(=O)N(Cc4ccc(N5C(=O)c6cccc7cccc5c67)cc4)c4ccccc43)[C@@H]2C)cc1 | 0.33 | 1.15 | 1.28 | 0.405 | 1.07 | 1.37 | 1.34 | 1.01 | 0.237 | 0.0376 (inactive)
3 | O=C1[C@@]23C=C(Br)[C@H](C[C@@H]2COC3)[C@@]12CO2 | 0.192 | 0.247 | 0.0493 | 0.161 | 0.397 | 0.423 | -0.0605 | 0.414 | 0.0439 | 0.44 (inactive)
4 | [N-]=[N+]=Nc1ccccc1C[C@]1(C(=O)NCc2ccccc2)COC(c2ccc(OCCCO)cc2)=N1 | 1.39 | 1.2 | 0.467 | 0.963 | 1.16 | 0.17 | 1.85 | 0.556 | 1.14 | -5.16 (inactive)
5 | COCCCNC(=O)[C@@]1(c2ccc([N+](=O)[O-])cc2)CC(=O)N(C(C)C)[C@@H]1c1ccc(CO)cc1 | -0.92 | -0.085 | 0.756 | -0.779 | 0.559 | 0.352 | 0.296 | -0.0938 | 0.174 | -0.985 (inactive)
6 | COc1cc(NN2C(C(O)c3ccccc3)C=CC3C(=O)N(C)C(=O)C32)cc(OC)c1OC (stereo not given) | 0.981 | 1.19 | 0.681 | 0.959 | 0.756 | 0.216 | -0.109 | 0.229 | 1.23 | -1.69 (inactive)
7 | C=CCN1C(=O)[C@@]2(O[C@@H](CCO)[C@H]([Si](C)(C)c3ccc(OC)cc3)[C@H]2C)c2cc(N3CCOC3=O)ccc21 | 2.38 | 1.15 | 0.246 | 0.768 | -0.354 | -0.25 | -0.658 | 0.0949 | 0.486 | -1.03 (inactive)
8 | CO[C@H]1O[C@H](CO)[C@@H](OC(=O)Nc2ccc(C#N)cc2)[C@@H]2OC(=O)[C@H](Cc3cccc(Br)c3)C/C=C/C[C@@H](Cc3cccc(Br)c3)C(=O)O[C@@H]12 | 1.26 | 0.776 | -0.611 | 0.448 | 1.2 | 0.707 | 1.39 | 1.13 | 0.655 | 0.782 (inactive)
9 | COCCOC(=O)N1C(=O)[C@@]2(c3cc(C#CCC(C(=O)OC)C(=O)OC)ccc31)[C@H](C(=O)NC[C@H](O)c1ccccc1)[C@H]1C(=O)O[C@H](c3ccccc3)[C@H](c3ccccc3)N1[C@@H]2c1ccc(O)cc1 | 2.58 | 1.17 | 0.983 | -0.6 | 0.22 | 0.501 | -0.464 | 0.464 | 1.02 | -0.296 (inactive)
10 | CC1CC/C=C\[C@H]2OC34C=CCN(C(C)(C)C)C(=O)[C@H]3N(C(CO)C(C)C)C(=O)[C@@H]4C2C(=O)O1 (stereo not given in full) | -0.0256 | -0.181 | 0.102 | -1.26 | 0.276 | 0.365 | -0.428 | 0.659 | -0.324 | -0.0671 (inactive)
11 | COC(=O)[C@@]1(Cc2ccc(OC)cc2)[C@H]2c3cc(C(=O)N4CCCC4)n(Cc4ccc(S(C)(=O)=O)cc4)c3C[C@H]2CN1C(=O)c1ccccc1 | 0.486 | 1.26 | 0.721 | 0.996 | 0.0078 | -0.184 | 1.26 | -0.0956 | 0.479 | 0.922 (inactive)
12 | CCCCC=C[C@@H](NC(=O)c1ccccc1)c1ccccc1 | 0.249 | 1.18 | 1.43 | 0.987 | 0.527 | -0.79 | -0.584 | 0.4 | 0.68 | 0.965 (inactive)
13 | CCc1cccc(NC(=O)O[C@H]2[C@H](OC(=O)Nc3ccccc3)[C@H](OC(=O)Nc3ccccc3)[C@@H](OC)O[C@@H]2CO)c1 | 1.14 | 1.26 | 1.53 | 0.571 | 1.16 | 0.216 | -1.55 | 0.0478 | 0.751 | 0.234 (inactive)
14 | COCCCNC(=O)[C@@]1(Sc2ccc(C)cc2)CC(=O)N(Cc2ccccc2Cl)[C@@H]1c1ccc(CO)cc1I | 1.32 | -0.943 | 0.345 | -1.49 | -0.242 | -0.765 | 0.919 | -0.959 | -0.691 | -0.181 (inactive)
15 | CN(C)CCCC[C@@H]1NC(=O)[C@@H]2C[C@H](C(=O)O)[C@H](c3cccc(OCCO)c3)N2C1=O | 1.22 | -0.544 | -0.335 | 0.438 | 0.072 | 1.17 | 0.0092 | -0.528 | -0.138 | -0.836 (inactive)
16 | [N-]=[N+]=NCc1ccccc1[C@H]1OC(c2ccc(OCCCO)cc2)=N[C@@]1(Cc1ccccc1)C(=O)NCCN1CCOCC1 | 2.04 | 1.26 | 0.514 | 0.915 | 1.33 | 1.63 | 1.87 | 0.332 | 0.531 | -3.29 (inactive)
17 | CN1C(=O)C2C(C1=O)C1C=C(CCCO)C2C(c2cccs2)N1Cc1cc2c(cc1Br)OCO2 (stereo not given) | 1.12 | 1.22 | 1.07 | 1.04 | 1.35 | 0.502 | 0.903 | 0.265 | 1.17 | -1.48 (inactive)
18 | COc1ccc(C(=O)Nc2cccc(CN3C(=O)[C@]4(O[C@H](CCn5cc([C@H](O)c6ccccc6)nn5)[C@@H]([Si](C)(C)c5ccc(OC)cc5)[C@@H]4C)c4ccccc43)c2)cc1 | 1.07 | 0.514 | 0.31 | 0.242 | 1.19 | 0.348 | 0.456 | 0.752 | 0.12 | 0.889 (inactive)
19 | COCC(=C=CC[C@@H](O)c1ccc(OCCO)cc1)CCO | 0.656 | 0.529 | 0.17 | -0.97 | 1.08 | 0.517 | 0.721 | 0.993 | 1.27 | -0.776 (inactive)
20 | [N-]=[N+]=Nc1ccccc1[C@@H]1OC(c2ccc(OCCCO)cc2)=N[C@]1(Cc1ccccc1)C(=O)NCc1ccccc1 | 1.27 | 1.17 | 0.763 | 0.798 | 0.852 | 0.409 | -1.63 | 0.491 | 1.36 | -5.74 (inactive)
21 | CC(C)C(=C=CC[C@@H](O)c1cccc(OCCO)c1)C[C@@H](O)COCc1ccccc1 | 0.292 | 0.158 | -0.276 | 0.0013 | 0.844 | 0.34 | 1.6 | 0.318 | 0.866 | -2.11 (inactive)
22 | O=C1C[C@@](C(=O)NCc2ccccc2)(c2ccc([N+](=O)[O-])cc2)[C@@H](c2ccc(CO)cc2I)N1CC12CC3CC(CC(C3)C1)C2 | 0.579 | 0.976 | 0.121 | 0.846 | 1.41 | 1.54 | -1.36 | 1.52 | 1.07 | 1.34 (inactive)
23 | COC(=O)C(CC#Cc1ccc2c(c1)[C@]1(C(=O)N2)[C@H](c2ccc(O)cc2)N2[C@H](c3ccccc3)[C@H](c3ccccc3)OC(=O)[C@H]2[C@@H]1C(=O)N1CCCCCCC1)C(=O)OC | 0.792 | 1.23 | 1.47 | 0.945 | 1.43 | 1.4 | 1.21 | 0.966 | 1.35 | -1.99 (inactive)
24 | C=CCC(OC(C)=O)[C@@H]1[C@@H](N(Cc2cccc3ccccc23)C(=O)c2ccc(-c3ccccc3)cc2)c2cc(OCCCO)ccc2N1C(=O)c1ccc(-c2ccccc2)cc1 (stereo not given in full) | -0.811 | 0.488 | -0.132 | -0.123 | 0.353 | -0.0952 | 0.758 | 0.0683 | 0.204 | -0.0873 (inactive)
25 | Cc1nc2cc(Br)ccc2c(=O)n1Cc1cccc(O)c1 | 0.391 | 0.941 | 0.872 | 0.539 | 1.38 | 1.81 | 0.287 | 1.22 | 0.334 | 6.4 (inactive)
26 | CN(C)CCCCNC(=O)[C@H]1C[C@H]2C(=O)N[C@@H](CCCC[N+](C)(C)C)C(=O)N2[C@H]1c1ccc(O)cc1 | 1.12 | -0.454 | -0.294 | -1.24 | 0.525 | 0.0954 | -0.247 | 0.306 | 0.0976 | 0.0252 (inactive)
27 | [N-]=[N+]=NCc1ccccc1C[C@@]1(C(=O)N2CCCCC2)N=C(c2ccc(OCCCO)cc2)O[C@@H]1c1ccccc1CN=[N+]=[N-] | -0.174 | 1.18 | 0.457 | 1.02 | 0.913 | 0.74 | 0.342 | -0.611 | 1.28 | -0.57 (inactive)
28 | COC(=O)C(CC#Cc1ccc2c(c1)[C@]1(C(=O)N2)[C@H](c2ccc(OCCO)cc2)N2[C@H](c3ccccc3)[C@H](c3ccccc3)OC(=O)[C@H]2[C@@H]1C(=O)N1CCN(c2ncccn2)CC1)C(=O)OC | 1.92 | 1.21 | -0.528 | 0.993 | 1.37 | 1.35 | -1.56 | 0.857 | 1.04 | -0.195 (inactive)
29 | [N-]=[N+]=NCc1ccccc1[C@@H]1OC(c2ccc(OCCCO)cc2)=N[C@]1(Cc1ccccc1)C(=O)NCCN1CCOCC1 | 1.16 | 1.18 | 0.533 | 0.514 | 1.31 | 0.41 | 2.27 | -0.0059 | 0.721 | -1.94 (inactive)
